Records with an inconclusive call do not appear. Active and inactive are the calls of the source. Calls come from the whole dose curve; as a rule, active = well fitted curve in the direction sought with a large enough effect; inconclusive = small, poorly fitted or top-dose-only effect, or another doubt; inactive = no such curve, though single readings can be large or run the other way.
target: Thioredoxin reductase 1, cytoplasmic (Rattus norvegicus) (UniProt O89049); assay: qHTS Assay for Substrates of Mammalian Selenoprotein Thioredoxin Reductase 1 (TrxR1) (AID 488772); conditions: purified TrxR1, NADPH consumption substrate assay; series mostly up to 57.1 µM; activity change, negative = NADPH consumption: at the top concentration;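 note: 0% is about no effect; a drop in NADPH fluorescence below the no-compound background marks a TrxR1 substrate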
Source text: The selenoprotein thioredoxin reductase (TrxR; EC 1.8.1.9) is a FAD containing homodimeric pyridine nucleotide-disulfide oxidoreductase with many cellular roles. Together with NADPH and its prime substrate thioredoxin (Trx), the enzyme forms the core of the Trx system. The mammalian Trx system exerts a wide spectrum of functions including redox regulation, antioxidant defense, regulation of transcription factors as well as support of cell growth and replication. Many of these functions involve the reduction of Trx, which may subsequently reduce a number of different substrates including ribonucleotide reductase, peroxiredoxins or NFkB. Mammalian TrxR itself also has a broad substrate specificity, reducing both protein and non-protein substrates, including low molecular weight compounds such as dehydroascorbate, lipoic acid, ubiquinone, and juglone. In addition, several drugs in clinical use for anticancer treatment are indeed known to target TrxR1.
This BioAssay is a validation of an NADPH fluorescence-based, dual-purpose qHTS rTrxR1 assay designed to find potential inhibitors and substrates of rTrxR1. For this particular BioAssay, actives are potential substrates. See related BioAssay for inhibitors data deposition.
Assay protocol: 2 uL of reagents (buffer in column 4 as negative control and 90 nM rTrxR1 in columns 1-3 and 5-48) were dispensed into Greiner black solid-bottom 1,536-well assay plates, followed by 1 uL of NADPH (400 uM final concentration) to each well. The plates were centrifuged at 1000 rpm for 15 seconds and subsequently incubated for 5 min at room temperature (~22 deg C) to allow for rTrxR1 reduction. Compounds (23 nL) were then transferred via Kalypsys pin tool equipped with 1536-pin array (10 nL slotted pins, V&P Scientific, San Diego, CA). In addition, a duplicate 2-fold serial dilution of the control compounds auranofin, a known gold-based TrxR1 inhibitor, and juglone (5-hydroxy-1,4-naphthoquinone), a natural TrxR1 substrate, were pin-transferred to columns 2 and 3, respectively. After incubation for 15 min at room temperature (~22 deg C), 1 uL of selenite (400 uM final concentration) were dispensed to each well. The plate was immediately transferred to a ViewLux high-throughput CCD imager (PerkinElmer), wherein kinetic measurements of NADPH fluorescence (Ex 340 nm, Em 450 nm) were acquired (8 minute kinetic read, see Table 1). Read 1 was utilized to assess the capacity of a compound to serve as an rTrxR1 substrate, i.e. a decrease in NADPH fluorescence compared to the no-compound background is an indication of a substrate behavior for that particular compound. For inhibitory activity of a compound, delta values, computed as the difference in fluorescence intensity between the first and last reads of an 8-minute time kinetic window, were used. All reagents were diluted in an assay buffer consisting of 50 mM Tris-HCl, pH 7.5, 2 mM EDTA, and 0.01% Tween-20.
Throughout the screen, reagent bottle and all liquid lines were made light-tight to minimize reagent degradation. All screening operations were performed on a fully integrated robotic system (Kalypsys, San Diego, CA) containing one RX-130 and two RX-90 anthropomorphic robotic arms (Staubli, Duncan, SC). Library plates were screened starting from the lowest and proceeding to the highest concentration, and a 'double-pinning' step of the highest concentration was required to access higher concentrations of compounds. Vehicle-only plates, with DMSO being pin-transferred to the columns 5-48, were inserted uniformly at the beginning and the end of each library in order to monitor and record any shifts in the background, which can be affected by reagent dispensers or loss in enzyme activity over time. Screening data were corrected, normalized, and concentration-effect relationships were derived by using publicly-available curve fitting algorithms developed in-house (http://ncgc.nih.gov/pub/openhts).

Chain of Thioredoxin reductase 1, cytoplasmic (Rattus norvegicus) (O89049 whole entry, looked up): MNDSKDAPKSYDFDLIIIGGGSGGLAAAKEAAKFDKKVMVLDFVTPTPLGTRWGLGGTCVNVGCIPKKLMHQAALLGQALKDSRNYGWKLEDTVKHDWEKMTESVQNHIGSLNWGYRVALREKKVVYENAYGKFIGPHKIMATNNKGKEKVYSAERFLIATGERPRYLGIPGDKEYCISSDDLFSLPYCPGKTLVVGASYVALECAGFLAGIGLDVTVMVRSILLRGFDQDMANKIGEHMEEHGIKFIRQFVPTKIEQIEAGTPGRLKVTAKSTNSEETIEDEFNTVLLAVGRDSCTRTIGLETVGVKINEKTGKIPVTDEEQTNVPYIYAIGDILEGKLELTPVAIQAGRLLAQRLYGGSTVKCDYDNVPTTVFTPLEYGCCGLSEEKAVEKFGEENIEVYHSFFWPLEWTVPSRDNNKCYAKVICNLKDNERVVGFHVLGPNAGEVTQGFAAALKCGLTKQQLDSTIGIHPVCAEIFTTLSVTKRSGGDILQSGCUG

Structure (SMILES)	activity change, negative = NADPH consumption
COc1ccc2cc([C@H](C)C(=O)O)ccc2c1	4.7% (inactive)
Cc1c(OCC(F)(F)F)ccnc1CS(=O)c1nc2ccccc2[nH]1 (centres undefined)	-4.38% (inactive)
CC(=O)O[C@H]1C(=O)[C@@]2(C)C([C@H](OC(=O)c3ccccc3)[C@]3(O)C[C@H](OC(=O)[C@H](O)[C@@H](NC(=O)c4ccccc4)c4ccccc4)C(C)=C1C3(C)C)[C@]1(OC(C)=O)CO[C@@H]1C[C@@H]2O (some centres undefined)	-6.24% (inactive)
O=C1c2ccccc2-c2n[nH]c3cccc1c23	1.88% (inactive)
CC1(C)C(=O)N(CCN2CCC(C(=O)c3ccc(F)cc3)CC2)c2ccccc21	-8.34% (inactive)
O=c1c(O)c(-c2cc(O)c(O)c(O)c2)oc2cc(O)cc(O)c12	-8.96% (inactive)
CC1(C)NC(=O)N(c2ccc([N+](=O)[O-])c(C(F)(F)F)c2)C1=O	-2.01% (inactive)
Oc1ccc2ccccc2c1SSc1c(O)ccc2ccccc12	4.92% (inactive)
O=c1ccc2ccc(O)c(O)c2o1	-7.44% (inactive)
NCCCCNCCCN	2.95% (inactive)
COc1cc2nc(N3CCN(C(=O)C4CCCO4)CC3)nc(N)c2cc1OC (centres undefined)	98.7% (inactive)
Nc1nc(OCc2ccccc2)c2[nH]cnc2n1	-10.1% (inactive)
CC(=O)N1CCN(c2ccc(OC[C@H]3CO[C@](Cn4ccnc4)(c4ccc(Cl)cc4Cl)O3)cc2)CC1	-10.3% (inactive)
O=c1cc(N2CCOCC2)oc2c(-c3ccccc3)cccc12	-1.29% (inactive)
CCN(CC)C(=S)SSC(=S)N(CC)CC	-9.32% (inactive)
CCOC(=O)C(C)Oc1cccc2c(=O)n(CC(=O)Nc3ccc4c(c3)OCCO4)ccc12 (centres undefined)	-11.7% (inactive)
C[C@H](Cc1ccc(O)c(O)c1)[C@@H](C)Cc1ccc(O)c(O)c1	-1.01% (inactive)

Structure (SMILES)	activity change, negative = NADPH consumption
Cc1cc(O)c2c(c1)C(=O)c1cc(O)cc(O)c1C2=O	1.84% (inactive)
O=Nc1c(-c2c(O)[nH]c3cc(Br)ccc23)[nH]c2ccccc12	-8.13% (inactive)
CNC[C@H](O)c1ccc(O)c(O)c1	-10.6% (inactive)
Oc1ccc(-c2nc(-c3ccc(F)cc3)c(-c3ccncc3)[nH]2)cc1	-7.8% (inactive)
O=C1NC(=O)C(c2ccccc2[N+](=O)[O-])=C1Nc1ccc(O)c(Cl)c1	-3.47% (inactive)
COc1ccccc1N1CCN(CCN(C(=O)C2CCCCC2)c2ccccn2)CC1	-9.34% (inactive)
Nc1ccn([C@@H]2O[C@H](CO)[C@@H](O)C2O)c(=O)n1 (some centres undefined)	1.49% (inactive)
O=c1c(O)c(-c2ccc(O)cc2O)oc2cc(O)cc(O)c12	-3.77% (inactive)
O=C(O)c1cccnc1Nc1cccc(C(F)(F)F)c1	-3.27% (inactive)
CN(C)CCCC1(c2ccc(F)cc2)OCc2cc(C#N)ccc21 (centres undefined)	-6.81% (inactive)
Nc1nc(N)c(N=O)c(OCC2CCCCC2)n1	-9.43% (inactive)
O=C1c2c(O)cc(O)cc2OC(c2ccc(O)c(O)c2)C1O (centres undefined)	-3.38% (inactive)
Cc1cccc(C#Cc2ccccc2)n1	3.32% (inactive)
C[C@@H](N)C1CCC(C(=O)Nc2ccncc2)CC1 (some centres undefined)	-11.2% (inactive)
O=C(CCc1ccc(O)cc1)c1c(O)cc(O)cc1O	-10.6% (inactive)
NC(=NCc1ccccc1)NC(=O)c1nc(Cl)c(N)nc1N	0.651% (inactive)
COc1cc2c(cc1OC)C1CC(=O)C(CC(C)C)CN1CC2 (centres undefined)	-9.31% (inactive)

Source: PubChem BioAssay (NCATS)
